HT1080 IDH1KD tx: qHTS for induction of synthetic lethality in tumor cells producing 2HG: qHTS for the HT-1080-IDH1KD cell line; HT-1080 IDH1 knockdown viability, ATP luminescence, 48 h; 2% of 360,000 active; Potency, µM (series often up to 46.1 µM), actives largely listed as cytotoxic
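IDH1KD HT-1080 cells, 750/well, RPMI + 5% FBS; compound pinned after 2 h settling; 48 h, 37 °C; CellTiter-Glo luminescence; % activity normalised to DMSO and no-cell wells; curves fitted, classed by r2 and efficacy.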
TDP1 cell noCPT: qHTS for Inhibitors of human tyrosyl-DNA phosphodiesterase 1 (TDP1): qHTS in cells in absence of CPT | DT40 Tdp1-/- hTDP1 cells, no CPT, ATP luminescence, 48 h | 15% of 420,000 active | AID 686978, 2013 | Potency, µM (top dose mostly 46.2 µM), hits mostly inhibitors; further: nearly all actives have a fitted effect of over 55% in size
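Chicken DT40 Tdp1-/- cells stably complemented with human TDP1 were seeded at 400 cells/well with DMSO in place of 20 nM camptothecin. After compound pinning, cells grew at least 48 hr at 37 °C; viability read by CellTiter-Glo luminescence.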
HT1080-NT tox: qHTS for induction of synthetic lethality in tumor cells producing 2HG: qHTS for the HT-1080-NT fibrosarcoma cell line; AID 686970, 2013; HT-1080-NT fibrosarcoma viability, CellTiter-Glo ATP luminescence, 48 h; 1.6% of 360,000 active; Potency, µM (titrated, usually from 46.1 µM), hits mostly cytotoxic;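 further: NT is the 2HG producing partner of a matched IDH1 knockdown line; nearly all actives have a fitted effect of over 55% in size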
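Compounds were tested in concentration-response format on HT-1080-NT cells for 48 hours at 37 degrees C. Cell viability came from CellTiter-Glo luminescence; curves were classified by r2, response magnitude and activity.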
IL-1B inflam inh: qHTS for Inhibitors of Inflammasome Signaling: IL-1-beta AlphaLISA Primary Screen; THP-1 LPS/ATP IL-1B secretion, AlphaLISA, 16 h; active compounds read low; activity change, % at 57.5 µM; 4.7% of 360,000 active; AID 743279, 2014; in the data active means activity change below about -50%; inconclusive means mostly about -30% to -49%
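Secreted IL-1B measured by AlphaLISA bead assay after 16 h compound exposure of THP-1 cells; compounds (final up to 57.5 uM) added 1 h before LPS (250 ng/mL) and ATP (1.25 mM) stimulation; lower signal means less secretion.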
DT40 TDP1 CPT: qHTS for Inhibitors of human tyrosyl-DNA phosphodiesterase 1 (TDP1): qHTS in cells in presence of CPT. chicken DT40 Tdp1-/-;hTDP1 cells + 20 nM CPT, ATP luminescence, 48 h. Potency, µM (highest dose often 46.2 µM), actives largely listed as inhibitors. 12% of 420,000 active. AID 686979, 2013; further: nearly all actives have a fitted effect of over 55% in size
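Chicken DT40 Tdp1-/- cells complemented with human TDP1, 400 cells/well, exposed to compounds plus 20 nM camptothecin for at least 48 h at 37 C; viability read as ATP content by CellTiter-Glo luminescence.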
A number is an active result; ! = not active in a repeat; [ ] = remark or other dose. Only some compounds are listed: those with a hit (about 19% of all), similar ones and a draw of the others. Unless noted, the call rests on the fitted dose curve; in most records, active means well fitted curve in the direction sought with a large enough effect; inconclusive means small, poorly fitted or top-dose-only effect, or another doubt; inactive means no such curve, though single readings can be large; an effect the other way counts as inactive or inconclusive.

For O=C(CSc1nnc(CNC(=O)c2c(F)cccc2F)o1)c1ccc(Cl)cc1 the results were HT1080 IDH1KD tx inactive, TDP1 cell noCPT inconclusive, HT1080-NT tox inactive, IL-1B inflam inh inactive and DT40 TDP1 CPT inactive.
`COc1cc(C2c3cc4c(cc3C3OC(=O)C2C3CO)OCO4)cc(OC)c1OC` (stereo not given) gave HT1080 IDH1KD tx 0.016µM, TDP1 cell noCPT 0.016µM, HT1080-NT tox 0.01µM, IL-1B inflam inh inactive and DT40 TDP1 CPT 0.01µM.
Screening Cc1ncoc1C(=O)N1CCCC(C(=O)c2ccc(Oc3ccccc3)cc2)C1 (stereo not given) returned HT1080 IDH1KD tx inactive, TDP1 cell noCPT inactive, HT1080-NT tox inactive, IL-1B inflam inh inactive and DT40 TDP1 CPT inactive.
COc1cccc(C(=O)Cn2c(=N)n(C)c3ccccc32)c1 was read as HT1080 IDH1KD tx inconclusive, TDP1 cell noCPT 21µM, HT1080-NT tox inconclusive, IL-1B inflam inh inactive and DT40 TDP1 CPT 13µM.
Screening CC(C)CCSc1nc(N)c(C#N)cc1C#N returned HT1080 IDH1KD tx inactive, TDP1 cell noCPT 18µM, HT1080-NT tox inactive, IL-1B inflam inh inconclusive and DT40 TDP1 CPT inconclusive.
Screening CC(=O)Nc1ccc(NC(=O)C2CCCCN2S(=O)(=O)c2ccc(C(C)(C)C)cc2)cc1 (stereo not given) returned HT1080 IDH1KD tx inactive, TDP1 cell noCPT inconclusive, HT1080-NT tox inactive, IL-1B inflam inh inactive and DT40 TDP1 CPT 23µM.
Screening CS/C(=N/S(=O)(=O)c1ccc(C)cc1)c1ccccc1 returned HT1080 IDH1KD tx inactive, TDP1 cell noCPT inactive, HT1080-NT tox inactive, IL-1B inflam inh -55 and DT40 TDP1 CPT inactive.
Screening CCNc1ncc2nc(-c3ccc(OC)cc3)c(=O)n(CCc3ccccc3)c2n1 returned TDP1 cell noCPT inactive and DT40 TDP1 CPT inactive.
Screening COc1cccc(C(=O)OCC(=O)c2c(N)n(C)c(=O)n(C)c2=O)c1 returned HT1080 IDH1KD tx inactive, TDP1 cell noCPT inactive, HT1080-NT tox inactive, IL-1B inflam inh inactive and DT40 TDP1 CPT inactive.
COc1cccc(CNC(=O)Cn2c(=O)oc3cc(S(=O)(=O)N4CCC(C)CC4)ccc32)c1 was read as TDP1 cell noCPT 5.2µM and DT40 TDP1 CPT 7.3µM.
For COc1ccc(-n2nnnc2-c2ccc(S(C)(=O)=O)cc2Cl)cc1 the results were HT1080 IDH1KD tx inactive, TDP1 cell noCPT 5.2µM, HT1080-NT tox inactive, IL-1B inflam inh inactive and DT40 TDP1 CPT inconclusive.
For CCN(C(=O)COC(=O)c1nc2nc(C)cc(C)n2n1)C1CCS(=O)(=O)C1 (stereo not given) the results were HT1080 IDH1KD tx inactive, TDP1 cell noCPT inactive, HT1080-NT tox inactive, IL-1B inflam inh inactive and DT40 TDP1 CPT inactive.
`COc1ccc([C@@H]2[C@@H]3C(=O)N(C(C)(C)C)C(=O)[C@@H]3[C@]3(Cc4ccccc4)C(=O)N(c4ccc(OC)cc4)C(=O)N23)cc1` gave HT1080 IDH1KD tx inactive, TDP1 cell noCPT inactive, HT1080-NT tox inactive, IL-1B inflam inh inactive and DT40 TDP1 CPT inactive.
CC1(C(=O)Nc2cccc(C(F)(F)F)c2)Cc2c(-c3ccc4c(c3)OCO4)ccnc2O1 (stereo not given) was read as HT1080 IDH1KD tx inconclusive, TDP1 cell noCPT 18µM, HT1080-NT tox inconclusive, IL-1B inflam inh inactive and DT40 TDP1 CPT inconclusive.
COc1cc(/C=N/NC(=O)c2cc(-c3ccccc3)sc2N)cc(OC)c1OC was read as HT1080 IDH1KD tx inconclusive, TDP1 cell noCPT 16µM, HT1080-NT tox inconclusive, IL-1B inflam inh -72 and DT40 TDP1 CPT 16µM.
Screening O=C(N/C(=C\c1ccc(Br)cc1)c1nc2ccccc2[nH]1)c1ccco1 returned HT1080 IDH1KD tx inactive, TDP1 cell noCPT inconclusive, HT1080-NT tox inactive, IL-1B inflam inh inactive and DT40 TDP1 CPT inconclusive.
For COc1cccc(C(=O)Nc2ccc(C(=O)c3ccncc3)cc2)c1 the results were HT1080 IDH1KD tx inactive, TDP1 cell noCPT inconclusive, HT1080-NT tox inconclusive, IL-1B inflam inh inactive and DT40 TDP1 CPT inconclusive.
For O=C(c1cc(S(=O)(=O)N2CCOCC2)c(Cl)cc1Cl)N1CCCCC1 the results were HT1080 IDH1KD tx inactive, TDP1 cell noCPT inactive, HT1080-NT tox inactive, IL-1B inflam inh inactive and DT40 TDP1 CPT inactive.
O=C(COc1ccc(S(=O)(=O)N2CCCC2)cc1)N1CCN(c2ccccc2F)CC1 was read as HT1080 IDH1KD tx inactive, TDP1 cell noCPT inconclusive, HT1080-NT tox inactive, IL-1B inflam inh inactive and DT40 TDP1 CPT inconclusive.
For COc1ccc(-c2noc(N3CCC(C(=O)NCc4ccccc4Cl)CC3)n2)cc1 the results were HT1080 IDH1KD tx inactive, TDP1 cell noCPT 26µM, HT1080-NT tox inactive, IL-1B inflam inh inactive and DT40 TDP1 CPT 16µM.
CCN(CC)S(=O)(=O)c1ccc2c(c1)N(CC(=O)Nc1ccccc1F)C(=O)C1CCCN21 (stereo not given) was read as TDP1 cell noCPT inconclusive and DT40 TDP1 CPT inactive.
Screening CCC1(C2CCN(C(=O)c3coc4c3C(=O)CCC4)CC2)NC(=O)N(CCc2scnc2C)C1=O (stereo not given) returned TDP1 cell noCPT inactive and DT40 TDP1 CPT inactive.
CN1C(=O)[C@@](O)(c2cn(C)c3ccccc23)c2cc(F)ccc21 was read as HT1080 IDH1KD tx inactive, TDP1 cell noCPT inactive, HT1080-NT tox inactive, IL-1B inflam inh inactive and DT40 TDP1 CPT inactive.
`CCOC(=O)N1CCN(S(=O)(=O)c2cccc3ccc(C)nc23)CC1` gave HT1080 IDH1KD tx inactive, TDP1 cell noCPT inactive, HT1080-NT tox inactive, IL-1B inflam inh inactive and DT40 TDP1 CPT inactive.
`Brc1ccc2ncnc(NCc3ccccc3)c2c1` gave HT1080 IDH1KD tx inactive[9.24 µM], TDP1 cell noCPT 8.2µM, HT1080-NT tox inconclusive, IL-1B inflam inh inconclusive and DT40 TDP1 CPT 7.3µM.
COc1ccc(OC)c(CN2CCN(C(=O)c3cccc(S(=O)(=O)Nc4ccc(C)cc4)c3)CC2)c1 was read as HT1080 IDH1KD tx inactive, TDP1 cell noCPT inconclusive, HT1080-NT tox inactive, IL-1B inflam inh -53.2 and DT40 TDP1 CPT 25.9µM.
Cc1ccc(CNC(=O)CCSCc2cnn(-c3ccccc3)c2-n2cccc2)cc1 was read as TDP1 cell noCPT 14.6µM and DT40 TDP1 CPT 18.4µM.
Screening CC(C)c1ccc(C(=O)N2CCCCC2c2cc(C(=O)Nc3ccncc3)no2)cc1 (stereo not given) returned HT1080 IDH1KD tx inactive, TDP1 cell noCPT 16.4µM, HT1080-NT tox inactive, IL-1B inflam inh inactive and DT40 TDP1 CPT 16.4µM.
Screening Cc1ccc(S(=O)(=O)N2C[C@@H]3[C@H]4CC[C@H](C4)[C@@H]3[C@@H](C)[C@H]2c2ccn(Cc3ccccc3)c2)cc1 returned HT1080 IDH1KD tx inactive, TDP1 cell noCPT inactive, HT1080-NT tox inconclusive, IL-1B inflam inh inconclusive and DT40 TDP1 CPT 29µM.
`Cc1cc(C)c(NC(=O)c2sc3nc4c(cc3c2N)C(=O)CC(C)(C)C4)c(C)c1` gave HT1080 IDH1KD tx inactive, TDP1 cell noCPT 18.4µM, HT1080-NT tox inactive, IL-1B inflam inh inactive and DT40 TDP1 CPT inconclusive.
O=C(NCC1CC1)c1cc2c(c(-c3cccc(-c4ccccc4F)c3)n1)[C@@H](CCO)N(C(=O)CC1CC1)C2 was read as HT1080 IDH1KD tx inconclusive, TDP1 cell noCPT inconclusive, HT1080-NT tox 21µM, IL-1B inflam inh -59 and DT40 TDP1 CPT 21µM.
Screening COCCC(=O)Nc1ccc2c(c1)CN(C(=O)c1ccc(CSC)o1)CC2 returned HT1080 IDH1KD tx inactive, TDP1 cell noCPT 2.9µM, HT1080-NT tox inactive, IL-1B inflam inh inactive and DT40 TDP1 CPT inactive.
For CC(=O)Nc1ccc(NC(=O)CS(=O)(=O)c2cn(CC(=O)N3CCC(C)CC3)c3ccccc23)cc1 the results were HT1080 IDH1KD tx inactive, TDP1 cell noCPT inactive, HT1080-NT tox inactive, IL-1B inflam inh inactive and DT40 TDP1 CPT inactive.
